Data from PubChem BioAssay AID1004 (SRMLSC, 2008).
Values without a mark were called inactive. Calls of active or inactive are those of the source.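 The calls were made as follows: active = viability at 10 µM of 29.74% or lower, 3 SD below the compound median; inactive = the rest.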

Experiment: viability of HCT116 lacking mutant beta-catenin – cell-based, DP diverse set, validation, pilot screen (AID 1004)
Details: HCT116 (mutant beta-catenin deleted) viability, CellTiter-Glo, 60 h; at 10 µM; stronger effect = lower value

Going from `CC(=O)N1CCN(c2ccc(OC[C@H]3CO[C@](Cn4ccnc4)(c4ccc(Cl)cc4Cl)O3)cc2)CC1` to `Cc1c(C)c2c(c(C)c1O)CCC(C)(COc1ccc(CC3SC(=O)NC3=O)cc1)O2` (stereo not drawn), the viability rises from 76.8% to 92%.

Going from `COc1ccc(CCN(C)CCCC(C#N)(c2ccc(OC)c(OC)c2)C(C)C)cc1OC` (stereo not drawn) to `COc1ccc(C2CNC(=O)C2)cc1OC1CCCC1` (stereo not drawn), the viability rises from 88.8% to 99.4%.

First: CC[C@@]1([C@@H]2O[C@@H]([C@H]3O[C@@](O)(CO)[C@H](C)C[C@@H]3C)C[C@@H]2C)CC[C@H]([C@]2(C)CC[C@]3(C[C@H](O)[C@@H](C)[C@@H]([C@@H](C)[C@@H](OC)C(C)C(=O)O)O3)O2)O1 (stereo partly drawn)
Second: CC(=O)[C@H]1[C@H](C#N)CC2C3CC=C4C[C@@H](O)CCC4(C)C3CCC21C (stereo partly drawn)
The viability of the first is lower: 93% for the first, 98.1% for the second.

Compared with `CC[N+](CC)(CC)CC(=O)Nc1c(C)cccc1C`, `COC(=O)C1=C(C)NC(C)=C(C(=O)OCCNCc2ccccc2)C1c1cccc([N+](=O)[O-])c1` (stereo not drawn) is lower in viability: 101% for the first, 79.3% for the second.

Compared with `C[C@@]12C=Cc3occc3C1CC[C@@]13C[C@@H](CCC12)[C@@](O)(CO)C3` (stereo partly drawn), `C[C@]12CC[C@@H]3c4ccc(O)cc4CC[C@H]3[C@@H]1CC[C@H]2O` is lower in viability: 94.3% for the first, 91.1% for the second.

Compared with `CCN(CC)C(=S)SSC(=S)N(CC)CC`, `CC1=C(/C=C/C(C)=C/C=C/C(C)=C/C(=O)O)C(C)(C)CCC1` is higher in viability: 76.5% for the first, 96.5% for the second.

First: C=C1OC(CO)(n2cnc3c(N)ncnc32)C(O)C1O (stereo not drawn)
Second: C[C@H]1c2cccc(O)c2C(O)=C2C(=O)[C@]3(O)C(O)=C(C(N)=O)C(=O)[C@@H](N(C)C)[C@@H]3[C@@H](O)[C@@H]21
The viability of the first is lower: 95.1% for the first, 107% for the second.

First: NCCNS(=O)(=O)c1cccc2c(Cl)cccc12
Second: O=c1c(O)c(-c2ccc(O)c(O)c2)oc2cc(O)cc(O)c12
The viability of the first is higher: 95.7% for the first, 93% for the second.

`Cn1c(=O)c2[nH]cnc2n(C)c1=O` gave a viability of 100%.

With `Cc1cc2c(C(C)C)c(O)c(O)c(C=O)c2c(O)c1-c1c(C)cc2c(C(C)C)c(O)c(O)c(C=O)c2c1O` the viability was 28.5% (active).
